PubChem BioAssay AID1159580 (chemical genetic matrix, 2015)
Hit rate of the full screen: of about 5,500 compounds, about 2,000 (36%) were called active. Inconclusive results (about 18%) are left out. Rule as the data show it: active = normalized growth mostly below about 0.91 (no sharp cut-off); inconclusive = no clear call, values can overlap the other calls; inactive = mostly above about 0.92. Some of the results follow.

Assay: chemical genetic growth profiling, strain panel (AID 1159580);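 also: tested at 20 µM; growth read once vehicle control cultures reached saturation at 30 °C; 1 = growth at the plate median or of vehicle wells; lower values mean less growth of the strain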
Settings: growth OD

Measured: normalized growth

O=C(O)c1ccc(S(=O)(=O)N(Cl)Cl)cc1
inactive: S. cerevisiae deletion strains, locus YJR066W, strain TOR1, stronger effect = lower value 0.916 | S. cerevisiae deletion strains, locus YKL009W, strain mrt4, stronger effect = lower value 0.99 | S. cerevisiae deletion strains, locus YKL068W, stronger effect = lower value 1 | S. cerevisiae deletion strains, locus YKL085W, strain MDH1 (second series), stronger effect = lower value 1.01 | S. cerevisiae deletion strains, locus YKL085W, strain MDH1, stronger effect = lower value 1.01 | S. cerevisiae deletion strains, locus YKL160W, strain elf1, stronger effect = lower value 1.05 | S. cerevisiae deletion strains, locus YKL190W, strain CNB1, stronger effect = lower value 1 | S. cerevisiae deletion strains, locus YKR001C, strain vps1, stronger effect = lower value 1.02 | S. cerevisiae deletion strains, locus YKR026C, strain gcn3, stronger effect = lower value 0.977 | S. cerevisiae deletion strains, locus YKR091W, strain srl3, stronger effect = lower value 0.989 | S. cerevisiae deletion strains, locus YLL001W, strain dnm1, stronger effect = lower value 1.03 | S. cerevisiae deletion strains, locus YLL026W, stronger effect = lower value 0.976 | S. cerevisiae deletion strains, locus YLL041C, strain sdh2, stronger effect = lower value 0.989 | S. cerevisiae deletion strains, locus YLR027C, strain aat2, stronger effect = lower value 0.985 | S. cerevisiae deletion strains, locus YLR039C, strain RIC1, stronger effect = lower value 0.985 | S. cerevisiae deletion strains, locus YLR058C, strain SHM2, stronger effect = lower value 1.01 | S. cerevisiae deletion strains, locus YLR102C, strain apc9, stronger effect = lower value 1.02 | S. cerevisiae deletion strains, locus YLR113W, strain HOG1, stronger effect = lower value 0.961 | S. cerevisiae deletion strains, locus YLR221C, strain rsa3, stronger effect = lower value 1.02 | S. cerevisiae deletion strains, locus YLR258W, strain gsy2, stronger effect = lower value 0.994 | S. cerevisiae deletion strains, locus YLR262C, strain YPT6 (second series), stronger effect = lower value 1 | S. cerevisiae deletion strains, locus YLR262C, strain YPT6, stronger effect = lower value 0.995 | S. cerevisiae deletion strains, locus YLR268W, strain sec22, stronger effect = lower value 1 | S. cerevisiae deletion strains, locus YLR320W, strain mms22, stronger effect = lower value 1.05 | S. cerevisiae deletion strains, locus YLR330W, strain CHS5, stronger effect = lower value 0.999 | S. cerevisiae deletion strains, locus YLR342W, strain FKS1 (second series), stronger effect = lower value 0.993 | S. cerevisiae deletion strains, locus YLR342W, strain FKS1, stronger effect = lower value 0.983 | S. cerevisiae deletion strains, locus YLR357W, strain rsc2, stronger effect = lower value 1.01 | S. cerevisiae deletion strains, locus YLR370C, strain arc18, stronger effect = lower value 0.974 | S. cerevisiae deletion strains, locus YLR371W, strain rom2, stronger effect = lower value 1.01 | S. cerevisiae deletion strains, locus YLR384C, strain iki3, stronger effect = lower value 0.988 | S. cerevisiae deletion strains, locus YLR418C, strain cdc73, stronger effect = lower value 0.951 | S. cerevisiae deletion strains, locus YML016C, strain PPZ1, stronger effect = lower value 1.01 | S. cerevisiae deletion strains, locus YML032C, strain rad52, stronger effect = lower value 1.02 | S. cerevisiae deletion strains, locus YML120C, strain ndi1, stronger effect = lower value 1.03 | S. cerevisiae deletion strains, locus YML124C, strain tub3, stronger effect = lower value 1.03 | S. cerevisiae deletion strains, locus YMR058W, strain fet3, stronger effect = lower value 0.983 | S. cerevisiae deletion strains, locus YMR078C, strain ctf18, stronger effect = lower value 1.03 | S. cerevisiae deletion strains, locus YMR125W, strain sto1, stronger effect = lower value 1.02 | S. cerevisiae deletion strains, locus YMR129W, stronger effect = lower value 0.984 | S. cerevisiae deletion strains, locus YMR205C, strain PFK2, stronger effect = lower value 1.04 | S. cerevisiae deletion strains, locus YMR223W, strain ubp8, stronger effect = lower value 1.02 | S. cerevisiae deletion strains, locus YMR231W, strain pep5, stronger effect = lower value 0.978 | S. cerevisiae deletion strains, locus YMR307W, strain GAS1, stronger effect = lower value 0.964 | S. cerevisiae deletion strains, locus YNL067W, strain RPL9B, stronger effect = lower value 1 | S. cerevisiae deletion strains, locus YNL071W, strain lat1, stronger effect = lower value 0.998 | S. cerevisiae deletion strains, locus YNL128W, strain TEP1, stronger effect = lower value 1.02 | S. cerevisiae deletion strains, locus YNL183C, strain NPR1, stronger effect = lower value 0.926 | S. cerevisiae deletion strains, locus YNL209W, strain ssb2, stronger effect = lower value 0.983 | S. cerevisiae deletion strains, locus YNL233W, strain BNI4, stronger effect = lower value 0.997 | S. cerevisiae deletion strains, locus YNL248C, strain rpa49, stronger effect = lower value 1.06 | S. cerevisiae deletion strains, locus YNL250W, strain rad50, stronger effect = lower value 1.02 | S. cerevisiae deletion strains, locus YNL271C, strain bni1, stronger effect = lower value 1.03 | S. cerevisiae deletion strains, locus YNL298W, strain CLA4, stronger effect = lower value 1.05 | S. cerevisiae deletion strains, locus YNL307C, strain MCK1, stronger effect = lower value 1.01 | S. cerevisiae deletion strains, locus YNL322C, strain KRE1 (second series), stronger effect = lower value 0.992 | S. cerevisiae deletion strains, locus YNR049C, strain mso1, stronger effect = lower value 0.975 | S. cerevisiae deletion strains, locus YNR052C, strain pop2, stronger effect = lower value 1.01 | S. cerevisiae deletion strains, locus YOL006C, strain TOP1, stronger effect = lower value 1.01 | S. cerevisiae deletion strains, locus YOL012C, strain htz1 2.24 | S. cerevisiae deletion strains, locus YOL147C, strain pex11, stronger effect = lower value 1.02 | S. cerevisiae deletion strains, locus YOR001W, strain rrp6, stronger effect = lower value 0.944 | S. cerevisiae deletion strains, locus YOR061W, strain CKA2, stronger effect = lower value 1.01 | S. cerevisiae deletion strains, locus YOR069W, strain VPS5, stronger effect = lower value 0.998 | S. cerevisiae deletion strains, locus YOR070C, strain gyp1, stronger effect = lower value 0.967 | S. cerevisiae deletion strains, locus YOR080W, strain dia2, stronger effect = lower value 0.969 | S. cerevisiae deletion strains, locus YOR083W, strain WHI5, stronger effect = lower value 1.05 | S. cerevisiae deletion strains, locus YOR106W, strain vam3, stronger effect = lower value 1.06 | S. cerevisiae deletion strains, locus YOR136W, strain idh2, stronger effect = lower value 1.02 | S. cerevisiae deletion strains, locus YOR144C, strain elg1, stronger effect = lower value 1.02 | S. cerevisiae deletion strains, locus YOR184W, strain ser1, stronger effect = lower value 0.992 | S. cerevisiae deletion strains, locus YOR231W, strain MKK1, stronger effect = lower value 0.971 | S. cerevisiae deletion strains, locus YOR265W, strain rbl2, stronger effect = lower value 0.981 | S. cerevisiae deletion strains, locus YOR270C, strain vph1, stronger effect = lower value 1.01 | S. cerevisiae deletion strains, locus YOR290C, strain snf2, stronger effect = lower value 1 | S. cerevisiae deletion strains, locus YOR316C, strain cot1, stronger effect = lower value 1.02 | S. cerevisiae deletion strains, locus YPL051W, strain arl3, stronger effect = lower value 1.02 | S. cerevisiae deletion strains, locus YPL055C, strain LGE1, stronger effect = lower value 0.979 | S. cerevisiae deletion strains, locus YPL078C, strain atp4, stronger effect = lower value 1.05 | S. cerevisiae deletion strains, locus YPL106C, strain sse1, stronger effect = lower value 0.985 | S. cerevisiae deletion strains, locus YPL240C, strain hsp82, stronger effect = lower value 0.989 | S. cerevisiae deletion strains, locus YPL241C, strain CIN2, stronger effect = lower value 1 | S. cerevisiae deletion strains, locus YPL256C, strain CLN2, stronger effect = lower value 0.97 | S. cerevisiae deletion strains, locus YPR119W, strain clb2, stronger effect = lower value 1.02 | S. cerevisiae deletion strains, locus YPR141C, strain kar3, stronger effect = lower value 1.02 | S. cerevisiae deletion strains, locus YPR163C, strain tif3, stronger effect = lower value 1.04 | S. cerevisiae deletion strains, locus YPR167C, strain met16, stronger effect = lower value 1.02 | S. cerevisiae deletion strains, strain wtn01, stronger effect = lower value 1.01 | S. cerevisiae strains, strain wild type, stronger effect = lower value 1
